In PubChem BioAssay (Tox21):
Results filed as inconclusive are left out. Active and inactive are the calls of the source. Unless noted, calls come from the whole dose curve; as a rule, active = well fitted curve in the direction sought with a large enough effect in the repeat runs; inconclusive = weak or mixed curves; inactive = no such curve, though single readings can be large; an effect the other way counts as inactive or inconclusive.

What was measured:
[1] = qHTS assay to identify small molecule agonists of the hypoxia (HIF-1) signaling pathway - cell viability counter screen (AID 1224844; calls by dose curve; note: nearly all actives have a fitted effect of over 50% in size)
Method in brief: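 CellTiter-Glo luminescence read-out, 30 min RT, taken in the same wells as the beta-lactamase HRE reporter assay; HRE-bla ME-180 cells, 0.5% dialyzed FBS, 17 hr compound treatment at 37C, 5% CO2.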

[2] = qHTS assay to identify small molecule agonists of H2AX (AID 1224845; active = well fitted activation curve with a large enough effect in the signal ratio in the repeat runs, not every such curve was filed as active; the % refers to the signal ratio)
Method in brief: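 Phospho-H2AX Ser139 measured by HTRF (ex 320 nm; em 665 and 620 nm) after 24 hr antibody incubation. Compounds, 15 concentrations, 0.76% DMSO, were applied to CHO-K1 cells for 3hr at 37C before lysis.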

[3] = qHTS assay to identify small molecule agonists of the hypoxia (HIF-1) signaling pathway (AID 1224846; active = well fitted activation curve with a large enough effect in the signal ratio in the repeat runs, not every such curve was filed as active; the % refers to the signal ratio)
Method in brief: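 Beta-lactamase FRET read-out (CCF4-AM substrate) from ME-180 cells carrying an HRE-driven bla reporter, after 17 hrs compound exposure at 37C/5% CO2. Cells were seeded at 2,000 per well in 0.5% dialyzed FBS medium and preincubated 5 hrs.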

[4] = qHTS assay to identify small molecule agonists of H2AX - cell viability counter screen (AID 1224847; calls by dose curve;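 note: wild-type CHO-K1 cells; top concentration of the series differs between compounds; nearly all actives have a fitted effect of over 30% in size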)
Method in brief: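 CHO-K1 cells plated overnight at 37C, then exposed 3 h at 37C to compounds at 15 concentrations (0.76% DMSO final). Viability by CellTiter-Glo luminescence after 30 min at room temperature.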

[5] = qHTS assay to identify small molecule antagonists of the estrogen related receptor (ERR) signaling pathway from Tox21 library (AID 1224848); note: nearly all actives have a fitted effect of over 50% in size
Method in brief: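 Luciferase luminescence (ONE-Glo, 30 min room temperature) was the read-out. Cells of the NTP-supplied ERR line, 2,000 per well, were given 6 h at 37 C before compound addition in DMSO and 18 h exposure at 37 C.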

[6] = qHTS assay to identify small molecule agonists of the estrogen related receptor (ERR) signaling pathway from Tox21 library (AID 1224849; calls by dose curve; note: nearly all actives have a fitted effect of over 15% in size)
Method in brief: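 Luminescence readout (ONE-Glo, 30 min RT) after 18 h compound exposure at 37 C of NTP-supplied ERR reporter cells; cells were plated 6 h before compound addition by pin tool.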

[7] = qHTS RealTime-Glo MT Cell Viability Assay in HepG2 cells - 24 hour (AID 1224867); note: nearly all actives have a fitted effect of over 50% in size
Method in brief: (§1)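 Viability was tracked continuously by NanoLuc luminescence from prosubstrate reduced by living HepG2 cells, at successive time points over 40 h of compound exposure. Cells with reagent were preincubated 5 h at 37 °C before compound addition.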

[8] = qHTS RealTime-Glo MT Cell Viability Assay in HEK293 cells - 32 hour (AID 1224868); note: top concentration of the series differs between compounds; nearly all actives have a fitted effect of over 50% in size
Method in brief: (§2)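 Viability tracked continuously by luminescence as live cells reduce a prosubstrate for NanoLuc; HEK293 cells preincubated 5 h, compound-treated at 37 C, and read at 0, 8, 16, 24, 32 and 40 h.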

[9] = A CellTox Green Cytotoxicity Assay to monitor cytotoxicity in HEK293 cells - 0 hour (AID 1224869); note: nearly all actives have a fitted effect of over 50% in size
Method in brief: (§3)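 Read-out: fluorescence of a cell-impermeant cyanine dye staining DNA of dead cells, proportional to cytotoxicity. HEK293, 600 cells/well with reagent, compound (23 nL DMSO) added after 5 h; reads at 0, 8, 16, 24, 32, 40 h.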

[10] = qHTS RealTime-Glo MT Cell Viability Assay in HepG2 cells - 40 hour (AID 1224870); note: nearly all actives have a fitted effect of over 50% in size
Method in brief: (§4)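 Real-time viability: cells seeded at 600 per well together with NanoLuc and cell-permeant prosubstrate, compounds added after 5 h incubation. Luminescence tracked at 0, 8, 16, 24, 32 and 40 h of exposure.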

[11] = A CellTox Green Cytotoxicity Assay to monitor cytotoxicity in HEK293 cells - 40 hour (AID 1224871); note: nearly all actives have a fitted effect of over 45% in size
Method in brief: as §3

[12] = qHTS RealTime-Glo MT Cell Viability Assay in HEK293 cells - 16 hour (AID 1224872)
Method in brief: as §2

[13] = qHTS RealTime-Glo MT Cell Viability Assay in HepG2 cells - 8 hour (AID 1224873); note: nearly all actives have a fitted effect of over 55% in size
Method in brief: as §4

[14] = qHTS RealTime-Glo MT Cell Viability Assay in HEK293 cells - 40 hour (AID 1224874); conditions: RealTime-Glo luminescence; max response: hits give low values; note: nearly all actives have a fitted effect of over 50% in size
Method in brief: (§5)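 Luminescence readout at each listed time point; HEK293, 600 cells/well, RealTime-Glo MT reagent added with cells; compounds pinned (23 nL in DMSO) after 5 h at 37 C; continuous culture at 37 C.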

[15] = A CellTox Green Cytotoxicity Assay to monitor cytotoxicity in HEK293 cells - 24 hour (AID 1224875); note: series mostly up to about 77 µM; nearly all actives have a fitted effect of over 45% in size
Method in brief: as §3

[16] = A CellTox Green Cytotoxicity Assay to monitor cytotoxicity in HepG2 cells - 16 hour (AID 1224876); note: nearly all actives have a fitted effect of over 45% in size
Method in brief: (§6)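 HepG2, 600 cells/well premixed w/ CellTox Green; 5 h settle, 37 C/5% CO2; pintool cpd add (DMSO); 37 C, 40 h; fluorescence read at 0, 8, 16, 24, 32, 40 h.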

[17] = qHTS RealTime-Glo MT Cell Viability Assay in HepG2 cells - 32 hour (AID 1224877); note: nearly all actives have a fitted effect of over 55% in size
Method in brief: as §1

[18] = A CellTox Green Cytotoxicity Assay to monitor cytotoxicity in HepG2 cells - 24 hour (AID 1224878); note: nearly all actives have a fitted effect of over 45% in size
Method in brief: as §6

[19] = A CellTox Green Cytotoxicity Assay to monitor cytotoxicity in HepG2 cells - 40 hour (AID 1224879); note: nearly all actives have a fitted effect of over 40% in size
Method in brief: as §6

[20] = qHTS RealTime-Glo MT Cell Viability Assay in HEK293 cells - 0 hour (AID 1224880)
Method in brief: as §5
% is set by controls: 0 for no effect and ±100 for the full control effect.

COc1ccccc1OCC1CNC(=O)O1 (centres undefined)
inactive: Potency [1] | Potency [2] | outcome [3] | outcome [4] | Potency [5] | outcome [6] | outcome [7] | Potency [8] | outcome [9] | Potency [10] | Potency [11] | Potency [12] | outcome [13] | max response [14] 8.57% | outcome [15] | outcome [16] | Potency [17] | outcome [18] | Potency [19] | Potency [20]

C[N+]1(CC2COC(c3ccccc3)(c3ccccc3)O2)CCCCC1 (centres undefined)
inactive: activity change, negative = cytotoxicity [1] 0.991% [at 15.8 µM] | activation (H2AX phosphorylation) [2] -1.86% [at 31.6 µM] | activation [3] 0.207% [at 15.8 µM] | activity change, negative = cytotoxicity [4] -1.84% [at 31.6 µM] | activity, negative = inhibition [5] 4.63% [at 19 µM] | activity change, positive = activation [6] 2.6% [at 19 µM] | cytotoxicity [9] -9.06% [at 15.8 µM] | cytotoxicity increase [11] -8.19% [at 15.8 µM] | activity change, negative = cytotoxicity [12] -1.95% [at 15.8 µM] | viability change, negative = cytotoxic [13] 1.12% [at 15.8 µM] | max response [14] -1.89% | activity change [15] -7.42% [at 15.8 µM] | cytotoxicity increase [16] -3.73% [at 15.8 µM] | activity change, negative = cytotoxic [17] -9% [at 15.8 µM] | cytotoxicity [18] -0.651% [at 15.8 µM] | activity change, negative = cytotoxicity [20] -4.13% [at 15.8 µM]

C[C@H]1C[C@H]2[C@@H]3CCC4=CC(=O)C=C[C@]4(C)[C@H]3C(=O)C[C@]2(C)[C@@]1(O)C(=O)CO
inactive: Potency [1] | Potency [2] | outcome [3] | outcome [4] | Potency [5] | outcome [7] | Potency [8] | outcome [9] | Potency [10] | Potency [11] | Potency [12] | outcome [13] | max response [14] 0.535% | outcome [15] | outcome [16] | Potency [17] | outcome [18] | Potency [19] | Potency [20]

Cc1cc(C)c(N=Nc2c(O)c(S(=O)(=O)O)cc3cc(S(=O)(=O)O)ccc23)cc1C
inactive: activity change, negative = cytotoxicity [1] -6.32% [at 6.97 µM] | activation (H2AX phosphorylation) [2] 1.25% [at 14 µM] | activation [3] -0.827% [at 7.01 µM] | activity change, negative = cytotoxicity [4] -10.4% [at 14 µM] | activity, negative = inhibition [5] -9.99% [at 8.39 µM] | activity change, positive = activation [6] -5.16% [at 8.39 µM] | activity change, negative = cytotoxicity [7] -1.15% [at 6.97 µM] | cytotoxicity [9] 0.859% [at 6.97 µM] | activity change, negative = cytotoxic [10] -8.96% [at 6.97 µM] | cytotoxicity increase [11] 18.5% [at 6.97 µM] | viability change, negative = cytotoxic [13] 5.41% [at 6.97 µM] | activity change [15] 16.7% [at 6.97 µM] | cytotoxicity increase [16] 0.0418% [at 6.97 µM] | activity change, negative = cytotoxic [17] -2.9% [at 6.97 µM] | cytotoxicity [18] -2.84% [at 6.97 µM] | cytotoxicity increase [19] -2.22% [at 6.97 µM]

C=CCCCCCCCCC(=O)OCC
inactive: Potency [1] | Potency [2] | outcome [3] | outcome [4] | Potency [5] | outcome [6] | Potency [8] | outcome [9] | Potency [10] | Potency [12] | outcome [13] | max response [14] 3.1% | outcome [15] | outcome [16] | Potency [17] | outcome [18] | Potency [19] | Potency [20]

CCCC(C)C(=O)OCC (centres undefined)
inactive: Potency [1] | Potency [2] | outcome [3] | outcome [4] | Potency [5] | outcome [7] | outcome [9] | Potency [10] | Potency [11] | Potency [12] | outcome [13] | max response [14] -2.71% | outcome [15] | outcome [16] | Potency [17] | outcome [18] | Potency [19] | Potency [20]

CC[C@H]1OC(=O)[C@H](C)[C@@H](O[C@H]2C[C@@](C)(OC)[C@@H](O)[C@H](C)O2)[C@H](C)[C@@H](O[C@@H]2O[C@H](C)C[C@H](N(C)C)[C@H]2O)[C@](C)(OC)C[C@@H](C)C(=O)[C@H](C)[C@@H](O)[C@]1(C)O
inactive: Potency [1] | Potency [2] | outcome [3] | outcome [4] | Potency [5] | outcome [7] | Potency [8] | outcome [9] | Potency [10] | Potency [11] | Potency [12] | outcome [13] | max response [14] -20.3% | outcome [15] | outcome [16] | Potency [17] | outcome [18] | Potency [19] | Potency [20]

CCCCOCCOC(=O)CCCCCCCCC(=O)OCCOCCCC
inactive: Potency [1] | Potency [2] | outcome [3] | outcome [4] | Potency [5] | outcome [7] | Potency [8] | outcome [9] | Potency [10] | Potency [11] | Potency [12] | outcome [13] | max response [14] 7.25% | outcome [15] | outcome [16] | Potency [17] | outcome [18] | Potency [19] | Potency [20]

Clc1cc(Cl)cc(Cl)c1
inactive: Potency [1] | Potency [2] | outcome [3] | outcome [4] | Potency [5] | outcome [6] | outcome [7] | Potency [8] | outcome [9] | Potency [10] | Potency [11] | Potency [12] | outcome [13] | max response [14] 12.7% | outcome [15] | outcome [16] | Potency [17] | outcome [18] | Potency [19] | Potency [20]

CCOC(=O)c1ccccc1
inactive: Potency [1] | Potency [2] | outcome [3] | outcome [4] | Potency [5] | outcome [7] | outcome [9] | Potency [11] | Potency [12] | outcome [13] | max response [14] -0.292% | outcome [15] | outcome [16] | Potency [17] | outcome [18] | Potency [19] | Potency [20]

CC1=C(C/C=C(\C)CCC[C@H](C)CCC[C@H](C)CCCC(C)C)C(=O)c2ccccc2C1=O
inactive: Potency [1] | Potency [2] | outcome [3] | outcome [4] | Potency [5] | outcome [7] | Potency [10] | Potency [11] | outcome [13] | outcome [15] | outcome [16] | Potency [17] | outcome [18] | Potency [20]

O=Cc1cccc(Br)c1
inactive: Potency [1] | Potency [2] | outcome [3] | outcome [4] | Potency [5] | outcome [7] | Potency [8] | Potency [10] | Potency [11] | Potency [12] | outcome [13] | max response [14] 4.64% | outcome [15] | outcome [16] | Potency [17] | outcome [18] | Potency [20]

O=C1NC(=O)C2CC=CCC12 (centres undefined)
inactive: Potency [1] | Potency [2] | outcome [3] | outcome [4] | Potency [5] | outcome [7] | Potency [8] | outcome [9] | Potency [10] | Potency [11] | Potency [12] | outcome [13] | max response [14] 11.2% | outcome [15] | outcome [16] | Potency [17] | outcome [18] | Potency [20]

CCCCCCCCCCOc1cc2c(=O)c(C(=O)OCC)c[nH]c2cc1OCC
inactive: activity change, negative = cytotoxicity [1] 1.84% [at 6.97 µM] | activation (H2AX phosphorylation) [2] 0.376% [at 14 µM] | activation [3] 0.236% [at 7.01 µM] | activity change, negative = cytotoxicity [4] 1.5% [at 14 µM] | activity change, negative = cytotoxicity [7] 3.75% [at 6.97 µM] | activity change, negative = cytotoxic [8] 6.41% [at 6.97 µM] | cytotoxicity [9] -0.138% [at 6.97 µM] | activity change, negative = cytotoxic [10] 0.617% [at 6.97 µM] | cytotoxicity increase [11] 0.78% [at 6.97 µM] | activity change, negative = cytotoxicity [12] -0.329% [at 6.97 µM] | viability change, negative = cytotoxic [13] 8.14% [at 6.97 µM] | max response [14] 4.14% | activity change [15] 2.15% [at 6.97 µM] | cytotoxicity increase [16] 1.94% [at 6.97 µM] | activity change, negative = cytotoxic [17] 0.806% [at 6.97 µM] | cytotoxicity [18] 2.18% [at 6.97 µM] | cytotoxicity increase [19] -5.64% [at 6.97 µM] | activity change, negative = cytotoxicity [20] -0.96% [at 6.97 µM]
